The sample as a whole holds a higher share of hits than the screen did.
ROS inducer = cancer cell ROS induction. U2OS ROS induction, H2DCF-DA fluorescence. ROS induction (% of piperlongumine), % at 10 µM. actives 2% (n = 46,000). AID 624156; in the data active means ROS induction above about 79%, passing the limit was not always enough; inconclusive means no clear call, values can overlap the other calls
PD-1 reversal = activators reversing PD-1 mediated T-cell inhibition; AID 2316; primary human CD4 T cells, PD-L1 beads, CellTiter-Glo 96 h; activation, % (concentration not given with the values); 29,000 tested, under 10 active; call rule not given here
NOMO-1 viab = STK33 inhibitor candidate reducing NOMO-1 cell viability. inhibition, % (test concentration not listed). actives 7.5% (n = 37,000). NOMO-1 AML viability, CellTiter-Glo luminescence, 72 h. AID 2330; in the data active means inhibition above about 80%; inconclusive means no clear call, values can overlap the other calls
A number is an active result; i = inactive; ? = inconclusive; nt = no result given.

SMILES	ROS inducer	PD-1 reversal	NOMO-1 viab
C[C@H](CO)N1C[C@H](C)[C@H](CN(C)Cc2ccncc2)Oc2c(NC(=O)c3nc4ccccc4s3)cccc2C1=O	i	i	88
Cc1ccc(S(=O)(=O)Nc2ccc3c(c2)CC(=O)N([C@H](C)CO)C[C@H](C)[C@H](CN(C)Cc2ccccc2)O3)cc1	i	i	98
O=C(COC(=O)c1ccc(Br)cc1)c1ccc(Br)cc1	i	i	i
COc1ccc(S(=O)(=O)Nc2cccc3c2O[C@@H](CN(C)Cc2ccc(C(F)(F)F)cc2)[C@@H](C)CN([C@H](C)CO)C3=O)cc1	i	i	96
Cc1ccc(S(=O)(=O)N(C)C[C@@H]2Oc3ccc(NC(=O)Nc4ccccc4)cc3CC(=O)N([C@@H](C)CO)C[C@@H]2C)cc1	i	nt	124
CCOC(Cn1c(SCC#N)nc2ccccc2c1=O)OCC	i	nt	nt
O=C1c2ccccc2C(=O)C1c1cc(Cl)cc(Cl)c1	i	nt	nt
Cc1[nH]c2ccccc2c1Sc1ccccc1	i	i	141
COc1ccc(NC(=S)NC2CC(C)(C)NC(C)(C)C2)cc1	i	nt	nt
O=c1c2cnn(-c3ccc(Cl)cc3)c2ncn1Cc1ccc(Cl)cc1	i	nt	nt
COc1ccc(/C=C/C(=O)OC2CCCCC2)cc1	i	i	95
O=C(NCc1ccccc1)[C@@]1(CCS(=O)(=O)c2ccccc2)N=C(c2ccc(OCCCO)cc2)O[C@H]1c1ccccc1	78	nt	nt
Cc1cc(C(=O)Nc2cccc3c2O[C@H](CN(C)Cc2ccc(C(=O)Nc4ccccc4N)cc2)[C@@H](C)CN([C@@H](C)CO)C3=O)n(C)n1	189	i	?
O=C(Nc1ccccc1)C(F)(F)F	i	i	i
Cc1ccc(S(=O)(=O)Nc2ccc3c(c2)C(=O)N([C@H](C)CO)C[C@H](C)[C@H](CN(C)S(=O)(=O)c2cccs2)OCCCC[C@@H](C)O3)cc1	i	nt	i
C=C1[C@@H](C2=CC(=O)OC2)CC[C@@]2(O)[C@@H]1CC1[C@H]2CC[C@@H]2C[C@@H](O[C@H]3O[C@@H](C)[C@@H](O[C@@H]4O[C@H](CO[C@@H]5O[C@H](CO)[C@@H](O)[C@H](O)[C@H]5O)[C@@H](O)[C@H](O)[C@H]4O)[C@H](OC)[C@H]3O)CC[C@]12C (some centres undefined)	i	nt	nt
O=c1[nH]nc(-c2cc(C(F)(F)F)cc(C(F)(F)F)c2)c2ccccc12	i	nt	nt
CSc1cccc(NC(=S)NCc2cccn2C)c1	i	nt	nt
CCOC(=O)C(C(=O)Nc1cccc(C(F)(F)F)c1)C1CCCCC1 (centres undefined)	i	nt	nt
CC(=O)OC1CCC2C3CCc4cc(O)ccc4C3CCC12C (centres undefined)	?	nt	99
O=C(CCN1C(=O)c2ccccc2C1=O)Nc1ccc(NC(=O)c2ccco2)cc1	i	i	i
O=C(COc1ccc(S(=O)(=O)N2CCOCC2)cc1)Nc1ccc2c(c1)OCCO2	i	i	i
CCc1ccccc1Oc1coc2cc(OC(=O)c3ccccc3F)ccc2c1=O	i	nt	nt
C=C1C2=C(O[C@H](/C(C)=C/C(C)CC(C)CC)[C@@H](O)[C@@H]2O)C(=O)N1OC (some centres undefined)	149	i	107
C[C@@H]1CN([C@@H](C)CO)C(=O)c2cc(NC(=O)Nc3ccc(F)cc3)ccc2O[C@H]1CN(C)Cc1ccccc1	i	i	i
SMILES	ROS inducer	PD-1 reversal	NOMO-1 viab
CCCn1c(-c2ccc(S(=O)(=O)N3CCOCC3)cc2)csc1=Nc1ccccc1	83	nt	nt
Cc1cc(C(=O)Nc2cccc3c2O[C@H](CN(C)Cc2ccc(Oc4ccccc4)cc2)[C@@H](C)CN([C@H](C)CO)C3=O)n(C)n1	172	i	111
COc1ccc(S(=O)(=O)Nc2ccc3c(c2)CC(=O)N([C@@H](C)CO)C[C@@H](C)[C@@H](CN(C)Cc2ccc(C(F)(F)F)cc2)O3)cc1	i	i	95
C[C@H](CO)N1C[C@H](C)[C@@H](CN(C)Cc2ccc3c(c2)OCO3)Oc2ccc(NC(=O)C3CCCCC3)cc2C1=O	i	i	i
C[C@@H]1CN([C@@H](C)CO)C(=O)c2cc(NC(=O)Nc3ccccc3)ccc2O[C@@H]1CN(C)Cc1ccncc1	i	i	i
C[C@@H]1CN([C@@H](C)CO)C(=O)c2cccc(NC(=O)Nc3ccc(C(F)(F)F)cc3)c2O[C@H]1CN(C)CC1CC1	i	i	83
COc1ccccc1NC(=O)N1C(C(=O)NCc2ccc(F)cc2)CSC1c1ccccc1C (centres undefined)	i	nt	nt
Cc1ccc(S(=O)(=O)Nc2ccc3c(c2)C(=O)N([C@H](C)CO)C[C@H](C)[C@@H](CN(C)S(=O)(=O)c2ccc(C)cc2)OCCCC[C@@H](C)O3)cc1	i	nt	i

Compound activity deposited in PubChem by Broad Institute.
